Bioassay records from PubChem BioAssay.
TDP1 cell noCPT = qHTS for Inhibitors of human tyrosyl-DNA phosphodiesterase 1 (TDP1): qHTS in cells in absence of CPT; DT40 Tdp1-/- hTDP1 cells, no CPT, ATP luminescence, 48 h; actives 15% (n = 420,000); Potency, µM (series often up to 46.2 µM), hits mostly inhibitors; further: nearly all actives have a fitted effect of over 55% in size
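Seeded 400 DT40-hTDP1 cells/well (vehicle DMSO, no 20 nM CPT); pinned compounds; ≥48 hr at 37 °C; CellTiter-Glo luminescence as viability measure.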
TDP1 inh = blocks human tyrosyl-DNA phosphodiesterase 1 | Q9NUW8 | recombinant TDP1, AlphaScreen DNA substrate cleavage | Potency, µM (top dose mostly 130 µM), usual class: inhibitors | actives 0.28% (n = 350,000); further: nearly all actives have a fitted effect of over 40% in size
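Recombinant E. coli-expressed Tdp1 (1 nM) preincubated with compound 15 min at RT, then 5'-biotin/3'-phosphotyrosine-FITC DNA substrate (15 nM) added for 5 min. AlphaScreen beads (10 ug/ml) added, 10 min RT; tyrosine-FITC cleavage read as signal loss.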
DT40 TDP1 CPT = growth inhibition of DT40 Tdp1-/-;hTDP1 cells with camptothecin (screen for TDP1 inhibitors); AID 686979; chicken DT40 Tdp1-/-;hTDP1 cells + 20 nM CPT, ATP luminescence, 48 h; Potency, µM (doses to about 46.2 µM), hits mostly inhibitors; actives 12% (n = 420,000); further: nearly all actives have a fitted effect of over 55% in size
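Chicken DT40 Tdp1-/- cells complemented with human TDP1, 400 cells/well, exposed to compounds plus 20 nM camptothecin for at least 48 h at 37 C; viability read as ATP content by CellTiter-Glo luminescence.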
Gal4-VP16 FLuc = Gal4-VP16 reporter inhibition counter-screen; Drosophila S2 Gal4-VP16 UAS-luciferase, luminescence, 20 h; Potency, µM (series often up to 53.6 µM), usual class: inhibitors; actives 3.5% (n = 310,000);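 further: Gal4-VP16 expression switched on by copper sulfate through the metallothionein promoter; nearly all actives have a fitted effect of over 50% in size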
RORg inh = inhibitors of mouse ROR gamma transcriptional activity | P51450 | Drosophila S2 Gal4-RORgamma UAS-luciferase reporter, 20 h | Potency, µM (series often up to 53.6 µM), hits mostly inhibitors | actives 5.4% (n = 310,000); further: nearly all actives have a fitted effect of over 60% in size
Target sequence (P51450 whole entry, looked up, the tested form may be a part): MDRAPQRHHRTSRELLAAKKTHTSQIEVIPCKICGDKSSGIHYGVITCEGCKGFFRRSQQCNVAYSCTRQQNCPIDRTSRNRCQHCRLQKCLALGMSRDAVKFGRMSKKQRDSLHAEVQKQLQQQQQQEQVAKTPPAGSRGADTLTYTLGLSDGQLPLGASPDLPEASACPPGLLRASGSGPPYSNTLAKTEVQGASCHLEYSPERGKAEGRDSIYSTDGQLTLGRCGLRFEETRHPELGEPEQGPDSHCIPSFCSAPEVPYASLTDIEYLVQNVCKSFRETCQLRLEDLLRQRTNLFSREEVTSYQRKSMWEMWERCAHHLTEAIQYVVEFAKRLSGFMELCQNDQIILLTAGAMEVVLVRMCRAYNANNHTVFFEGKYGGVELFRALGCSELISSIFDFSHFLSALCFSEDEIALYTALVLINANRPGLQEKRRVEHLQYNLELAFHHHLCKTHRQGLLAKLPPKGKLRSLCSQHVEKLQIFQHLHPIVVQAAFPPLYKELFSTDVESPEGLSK
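Using a luciferase readout, inhibitors were identified by reduced reporter activity in Drosophila cells coexpressing a copper-inducible Gal4–ROR gamma fusion and UAS-driven Photinus luciferase, incubated 20 hr after 700 uM copper sulfate.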
A number is an active result; n = inactive; u = inconclusive; x = no result given; [ ] = another dose, or the depositor's remark. Rows were chosen to be rich in hits. Some 19% of all compounds tested hit in one or more screens of this group. The call rests on the fitted dose curve; in most records, active means well fitted curve in the direction sought with a large enough effect; inconclusive means small, poorly fitted or top-dose-only effect, or another doubt; inactive means no such curve, though single readings can be large; an effect the other way counts as inactive or inconclusive.

SMILES | TDP1 cell noCPT | TDP1 inh | DT40 TDP1 CPT | Gal4-VP16 FLuc | RORg inh
CCN1CC(CN(C)Cc2nc(-c3ccc(C(F)(F)F)cc3)no2)CC1=O (stereo not given) | 18µM | n | u | u | u
COc1ccccc1Nc1c2c(nc3ccc(N)cc13)CCCC2 | 20.6µM | n | 16.4µM | n | n
O=S(=O)(NCc1ccccn1)c1cc(C(F)(F)F)ccc1Cl | n | n | u | u | 7.1µM
COc1ccc(-n2nc(C(=O)N3CCN(c4ccc(F)cc4)CC3)c3c4ccccc4n(C)c3c2=O)cc1 | n | n | n | x | x
Cc1cccc(-c2nnn3c2nc(NCc2ccc4c(c2)OCO4)c2ccccc23)c1 | u | n | 23µM | x | x
C#CCOCCOCCOCCNc1nc(N2CCN(C(=O)CCCCCCCCCCNC(=O)[C@H]([C@@H](C)CC)n3cc(CCCCCN)nn3)CC2)nc(N2CCN(C(=O)CCCCCCCCCCNC(=O)[C@H]([C@@H](C)CC)n3cc(CCCCN=C(N)N)nn3)CC2)n1 | x | n | x | x | x
CN1C(=O)CC(C(=O)Nc2ccc(F)cc2)SC1=Nc1ccc2c(c1)OCO2 (stereo not given) | n | n | u | n[0.365 µM] | n
O=C(N/N=C/c1ccc(O)cc1)c1[nH]c2ccc(Br)cc2c1-c1ccccc1 | 2.9µM | n | 3.7µM | u | n
O=[N+]([O-])c1ccccc1S(=O)(=O)Nc1ccc(S(=O)(=O)N2CCCC2)cc1 | n | n | n | x | x
Cc1ccccc1CC1(CO)CCCN(C(=O)c2ccc(F)cc2)C1 (stereo not given) | u | n | u | n | n
CCN(CC)CCNC(=O)Cn1nc(C)c2c(C)n(-c3ccccc3)nc2c1=O | n | n | n | x | x
O=C(CSc1nnc(COc2ccccc2)n1Cc1ccco1)c1ccc(F)cc1 | u | n | n | u | u
CC(=O)c1ccc(NC(=O)c2onc(C)c2Cl)cc1 | n | x | n | n | n
O=C(CSc1nc2cc(Cl)ccc2s1)Nc1cccc(S(=O)(=O)N2CCOCC2)c1 | 21µM | n | u | n | u
COc1ccc(/C=N/OC(=O)Nc2ccccc2)cc1[N+](=O)[O-] | n | n | n | n | n
CC(=O)Nc1cccc(NC(=O)Nc2ccc(C)c(Cl)c2)c1 | n | n | n | n | u
O=C(Cc1cccs1)Nc1cccc(C(=O)Nc2ccc(C(=O)O)cc2)c1 | n | n | n | n | n
CCN(CC)c1ccc(/C=N/NC(=O)c2ccc3nc[nH]c3c2)c(O)c1 | u | n | 18µM | n | u
Cc1cccc(NC(=O)c2cc3n(n2)C(C(F)(F)F)CC(c2ccc4c(c2)OCO4)N3)c1 (stereo not given) | u | n | u | n | n
O=C(C=Cc1ccccc1)c1c[nH]c2ccccc2c1=O | 6.5µM | x | 6.5µM | x | x
CCOc1ccccc1NC(=S)Nc1ncccc1C | 29µM | n | u | 7.1µM | 7.1µM
O=C(O)C1CCCCC1C(=O)Nc1ccccc1C(=O)N1CCN(c2ccc(F)cc2)CC1 (stereo not given) | n | n | n | n | n
Cc1ccc(NC(=O)Cc2nn(C)c(=O)c3ccccc23)cc1F | 2.6µM | n | 2.3µM | 11µM | n
O=C(Nc1nc(-c2cc3ccccc3o2)cs1)c1ccc(S(=O)(=O)N2CCCC2)cc1 | 2.3µM | n | 16µM | 7.9µM | u
CC(=O)N[C@@H](C)c1nc2ccccc2n1CCCN1CCN(c2nc(-c3ccc(C)cc3)cs2)CC1 | 1µM | x | 1µM | n | u
SMILES | TDP1 cell noCPT | TDP1 inh | DT40 TDP1 CPT | Gal4-VP16 FLuc | RORg inh
Cc1ccc(NC(=O)c2oc3ccccc3c2NC(=O)Cc2ccccc2)cc1 | u | n | 16µM | x | x
CCC1CN(C(=O)N2CCC(C(=O)NCc3cccs3)CC2)c2ccccc2O1 (stereo not given) | 21µM | n | 21µM | x | x
Cc1c(Cc2ccccc2)c(=O)oc2c(CN(C)C)c(O)c(Cl)cc12 | 16µM | n | u | n | n
CCOC(=O)c1[nH]c(C)c(C(=O)OCc2ccccc2F)c1C | 9.2µM | n | 6.51µM | n | n
COc1ccccc1CNc1nc2cc(-c3sccc3C)sc2c(=O)n1C | 16.4µM | x | 18.4µM | x | x
Cc1cc(C)cc(Nc2cc(C(=O)NCCCN(C)C3CCCCC3)c3ccccc3n2)c1 | 3.3µM | n | 4.6µM | x | x
CC(C)CCn1c(CN2CCN(Cc3ccccc3)CC2)nc2c1c(=O)n(C)c(=O)n2C | 16µM | n | u | n | n
COC(=O)C1=CN(c2ccccc2OC)C(N)=C(C#N)C1c1cccc([N+](=O)[O-])c1 (stereo not given) | 1.3µM | x | 0.82µM | x | x
O=C(N/N=C/c1ccncc1)c1cc2c(ccc3ccccc32)o1 | n | x | n | n | n
CC(=O)Cc1nsc(NC(=O)c2cccs2)n1 | 23µM | n | u | n | n
Fc1ccc(N2CCN(/C=C/c3nnnn3-c3ccccc3)CC2)cc1 | u | n | u | n | n
O=C(Cn1cnc2c(cnn2-c2ccc(F)cc2)c1=O)NCc1ccco1 | 5.8µM | n | 2.91µM | n | n
Cc1ccc(OCc2cc(C(=O)N(C)C3CCCc4ccccc43)no2)cc1C (stereo not given) | n | x | u | x | x
Cc1c(Cl)cn2c(=O)cc(CN(C)Cc3nc4ccccc4c(=O)[nH]3)nc2c1Cl | x | n | x | n | 17.8µM
COc1cccc(C2CC(c3ccccc3Cl)Nc3ncnn32)c1 (stereo not given) | u | x | 26µM | x | x
COc1ccc(/C=C2\SC(=O)N(CC(=O)Nc3cccnc3)C2=O)cc1OC | u | n | u | n | n
c1coc(C2Nc3ccccc3C3OCCC23)c1 (stereo not given) | n | n | n | n | n
CCOc1cc(/C=N/O)ccc1OCc1ccc([N+](=O)[O-])cc1 | n | n | u | n | n
COc1cccc(/C=N/NC(=O)CNC(=O)c2cccs2)c1O | 9.2µM | n | 5.8µM | 11.2µM | 3.16µM
O=C(Nc1ccc2oc(-c3cccnc3)nc2c1)c1ccc(Br)o1 | u | n | u | n | n
Cc1nnc(SCC(=O)Nc2ccc(N3CCOCC3)cc2)o1 | n | n | n | n | n
O=C(NCc1ccc(Cl)cc1)c1ccc(-c2ccccc2C(F)(F)F)o1 | 23µM | n | 21µM | n | n
O=C(Nc1cccc(-c2ccc(N3CCCCC3)nn2)c1)c1ccco1 | 13µM | x | u | x | x
Cc1ccc(C)c(N2CCN(C(=O)c3cccn3-c3nnc(N4CCCCC4)s3)CC2)c1 | 14.6µM | n | u | x | x
COc1ccc(-c2cc(=O)oc3c4c(ccc23)OCN(Cc2ccccc2)C4)cc1 | u | n | 18µM | x | x
SMILES | TDP1 cell noCPT | TDP1 inh | DT40 TDP1 CPT | Gal4-VP16 FLuc | RORg inh
CCOC(=O)c1cc(-c2ccc(C)cc2)n(CCC(=O)Nc2ccc(C(C)C)cc2)c1C | 5.2µM | n | 5.2µM | x | x
CCN1C(=O)/C(=C/c2ccc(C)s2)NC1=S | u | n | n | u | 18µM
Cc1ccc(S(=O)(=O)NCc2ccccc2)cc1C(=O)N1CCCC(C(F)(F)F)C1 (stereo not given) | 18µM | n | u | x | x
CCN(CC)c1nc(Nc2ccc([N+](=O)[O-])cc2)nc(N(CC)CC)n1 | 21µM | n | 26µM | n | u
COc1ccc(C(=O)C2CCCN(C(=O)Cc3c(C)noc3C)C2)cc1OC (stereo not given) | n | n | n | n | n
CCOc1ccc(Br)cc1C(=O)N/N=C/c1c[nH]c2ccccc12 | u | x | n | n | n
Nc1ccc(Br)cc1C(=O)O | n | n | n | 1.4µM | 2.8µM
